Hits are enriched below; roughly 11% of the tested compounds scored in any of these assays.
Tau FP inhib: blocks human tau fibril formation measured by polarization | P10636 | K18 P301L tau heparin fibrillization, Alexa594 FP, 6 h | Potency, µM (highest dose often 57.7 µM), hits mostly inhibitors | hit rate 0.39% among 280,000 | AID 1468; also: nearly all actives have a fitted effect of over 55% in size
Target sequence (P10636 561-689 P618L limits assumed): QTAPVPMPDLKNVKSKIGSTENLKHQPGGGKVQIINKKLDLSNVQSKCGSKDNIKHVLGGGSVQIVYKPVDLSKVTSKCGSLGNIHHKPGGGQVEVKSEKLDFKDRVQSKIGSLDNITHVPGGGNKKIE
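FP of Alexa 594-tau after heparin (20 uM) induction. Substrate: human K18 P301L, 15 uM unlabeled, 0.24 uM labeled. Buffer 100 mM sodium acetate pH 7. 6 hr, 37 C.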
Tau ThT inhib: inhibitors of human tau fibril formation, thioflavin T binding; Potency, µM (top dose mostly 57.4 µM), most hits filed as inhibitors; recombinant tau K18 P301L, heparin-induced fibrillization, ThT fluorescence; P10636; hit rate 2.1% among 270,000; also: nearly all actives have a fitted effect of over 55% in size
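Fibril formation assay: tau K18 P301L at 15 uM with trace Alexa 594 label, heparin inducer 20 uM, pH 7 sodium acetate buffer, 37 C for 6 hr; endpoint ThT signal.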
FBPA coupling cs: coupling enzyme interference in Giardia aldolase counter-screen; activity change, negative = inhibition, % at 58.2 µM, hits read low; coupling enzyme system counterscreen, AmpLite Red fluorescence; hit rate 0.67% among 290,000; in the data active = activity change below about -30%
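Counterscreen of the coupled detection system alone, without aldolase: glyceraldehyde-3-phosphate coupling enzymes plus AmpLite Red readout. Compounds at 57.5 uM final, 10 min RT preincubation, 20 min RT reaction, fluorescence 525/598 nm.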
Tau fluor counter: counter-screen for tau fibril formation inhibitors; tau K18 P301L Alexa594 fluorescence, heparin fibrillization; Potency, µM (top dose mostly 57.7 µM); hit rate 0.93% among 280,000; AID 1463; also: nearly all actives have a fitted effect of over 55% in size
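Human tau K18 P301L (15 uM unlabeled, 0.24 uM Alexa 594-labeled) in 100 mM sodium acetate pH 7 with 20 uM heparin, 6 hr at 37 C. ThT 30 uM added, 1 hr ambient; Alexa 594 FP and total fluorescence read at 555/632 nm.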
G9a inh: inhibitors of human histone lysine methyltransferase G9a; Potency, µM (titrated, usually from 102 µM), usual class: inhibitors; G9a H3K9 monomethylation, AlphaScreen, 2 h; hit rate 8.8% among 350,000; Q96KQ7; also: nearly all actives have a fitted effect of over 75% in size
Target sequence (Q96KQ7 913-1193 limits assumed): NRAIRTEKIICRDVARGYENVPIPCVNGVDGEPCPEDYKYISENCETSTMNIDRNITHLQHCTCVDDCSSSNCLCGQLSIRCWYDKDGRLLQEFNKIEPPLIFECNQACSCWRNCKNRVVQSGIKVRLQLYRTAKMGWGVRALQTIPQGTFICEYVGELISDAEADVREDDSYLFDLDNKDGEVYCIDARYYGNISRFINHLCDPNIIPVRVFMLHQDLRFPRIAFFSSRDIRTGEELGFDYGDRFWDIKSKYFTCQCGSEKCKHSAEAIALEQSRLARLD
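AlphaScreen detection with an anti-monomethyl H3K9 antibody quantified product after a 2 h room-temperature reaction containing 500 nM biotinylated H3K9 peptide, 20 µM SAM and 20 nM enzyme, which had been preincubated 15 min with compound.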
Sfp PPTase inh: Sfp phosphopantetheinyl transferase inhibition; Q9F4F7; Biochemical Sfp PPTase activity, qHTS; Potency, µM, actives largely listed as inhibitors; hit rate 3.5% among 310,000; AID 1490;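 also: the enzyme is Sfp with the accession as filed and its product quenches rhodamine fluorescence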
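Fluorescence-quenching assay: 15 nM Sfp-PPTase preincubated 15 min at room temperature with compound, then 5 uM rhodamine-CoA and 12.5 uM BHQ-2-labelled YbbR peptide added. Fluorescence (ex 525/em 598 nm) read at start and after 30 min; difference gives rate.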
A number is an active result; n = inactive; u = inconclusive; x = no result shown; [ ] = another dose, or the depositor's remark. Unless noted, calls follow the shape of the dose curve; as a rule, active = well fitted curve in the direction sought with a large enough effect; inconclusive = small, poorly fitted or top-dose-only effect, or another doubt; inactive = no such curve, though single readings can be large; an effect the other way counts as inactive or inconclusive.

SMILES	Tau FP inhib	Tau ThT inhib	FBPA coupling cs	Tau fluor counter	G9a inh	Sfp PPTase inh
COc1cc(/C=N/NC2=NCCCCC2)ccc1O	u	n	n	n	56.2µM	n
CCn1c(=S)[nH]c2ccccc21	n	n	n	n	2.8µM	n
Cc1ccn(CCC(=O)Nc2ccc(-c3ccno3)cc2)n1	x	x	n	x	n	n
CC(C)(C)C1c2[nH]c3ccccc3c2CCN1CCCn1cccn1 (stereo not drawn)	n	n	n	n	n	n
CN(C)c1cccc(C(=O)N/N=C/c2ccccc2F)c1	n	u	n	n	n	n
Cc1cc(C(=O)N/N=C/c2cccs2)n[nH]1	u	n	n	n	n	n
Oc1c(C(c2ccccn2)N2CCC(Cc3ccccc3)CC2)cc(Cl)c2cccnc12 (stereo not drawn)	n	u	n	n	3.55µM	u
CCOc1ccccc1N1CCN(C2=C(NS(=O)(=O)c3cccs3)C(=O)c3ccccc3C2=O)CC1	u	8.9µM	n	13µM[quencher]	u	u
O=C(c1ccccn1)N1CC=C(c2ccccc2)CC1	n	n	n	n	35.5µM	n
COc1ccccc1/C=C/C=N/N1CCN(c2ccccn2)CC1	n	u	n	n	n[0.501 µM]	n
COCCNC(=S)N/N=C/c1c2ccccc2cc2ccccc12	x	x	n	x	79µM	n
COc1ccc(N=C2NC(=O)/C(=C\c3ccco3)S2)cc1	n	10µM	n	u	u	u
COc1ccc(Nc2oc(COc3ccc(Cl)cc3)nc2C#N)cc1	n	u	n	20µM[quencher]	u	n
COc1ccc(OCCCN2CCCC(C)C2)cc1 (stereo not drawn)	n	n	n	n	7.1µM	n
O=C(Nc1ccncc1)Nc1ccccn1	n	n	n	n	n[12.7 µM]	n
CC(=O)NC(C(=O)N1CCC(c2nc3ccccc3s2)CC1)C(C)C (stereo not drawn)	x	x	n	x	n	n
O=C(c1cc2cc(Cl)ccc2[nH]1)N1CCN(C(=O)c2ccco2)CC1	x	x	x	x	u	n
COc1cc2[nH]c(=S)nc(NCc3ccccn3)c2cc1OC	n	n	n	n	50µM	n
COc1cc(C(=O)NCC(=O)OCC(=O)c2cccc3ccccc23)cc(OC)c1OC	x	x	x	x	71µM	n
O=C1C=C(Nc2ccccc2)c2ccccc2C1=O	n	u	-49	n	40µM	n
Cn1c(CN2CCOCC2)c(C#N)c2ccccc21	n	n	n	n	32µM	n
CCCCOc1ccc(CNC(=O)c2cnc3sc(N4CCC(C)CC4)nn3c2=O)cc1	n	n	x	n	n	x
Cn1c(-c2ccc(F)cc2)cnc1NCc1cc2c(cc1[N+](=O)[O-])OCO2	n	n	n	n	13µM	n
Nc1[nH]n2c(=O)c3c(nc2c1N=Nc1ccc(Cl)cc1)CCCC3	n	1.41µM	n	n	n[12.7 µM]	n
CC1CN(C(=S)SCC(=O)c2ccc([N+](=O)[O-])cc2)CC(C)O1 (stereo not drawn)	x	x	n	x	14µM	n
SMILES	Tau FP inhib	Tau ThT inhib	FBPA coupling cs	Tau fluor counter	G9a inh	Sfp PPTase inh
COc1cccc(-n2cc3c(=O)n(C)c(=O)n(C)c3c2)c1	n	n	n	n	35µM	n
CS(=O)(=O)N(CC(=O)Nc1ccccc1C(=O)N1CCCC1)c1ccc2c(c1)OCO2	n	n	n	n	n	n
CCOC(=O)C1(Cc2ccc(OC)cc2)CCN(C(=O)c2cc(C)nn2C)CC1	x	x	x	x	n[0.501 µM]	n
Cc1ccccc1-c1nc2scc(CCNS(=O)(=O)c3ccccc3)n2n1	n	n	x	n	n	x
Fc1ccc(Br)cc1C1C=C(c2ccc(Br)s2)Nc2ncnn21 (stereo not drawn)	n	n	n	n	10µM	56µM
Cc1cc(C)nc(NS(=O)(=O)c2ccc(NC(=O)COc3ccc(C(C)(C)C)cc3)cc2)n1	n	n	x	n	n	x
O=C(NCCc1ccc(Cl)cc1)c1ccc(CS(=O)Cc2ccc(Cl)cc2)o1 (stereo not drawn)	x	x	n	x	n	n
CCCCNCCCOc1ccc(C)cc1Br	n	n	n	n	50.1µM	n
CCN1C(=O)C(CC(=O)Nc2ccc(F)cc2)N(CCCN2CCN(c3ccc(F)cc3)CC2)C1=S (stereo not drawn)	u	u	n	12.6µM[quencher]	u	n
O=C(Cn1nc(Cl)nc1Cl)Nc1ccccc1	n	n	n	n	50µM	n
Cc1[nH][nH]c(=O)c1C(c1ccc(-c2ccc(F)cc2)o1)c1c(C)[nH][nH]c1=O	u	7.9µM	-37	n	25µM	u
O=C(C1CCN(Cc2nc(Cc3cccc(F)c3)no2)CC1)N1CCOCC1	n	n	n	n	n	n
Clc1ccccc1CN1CCN(/N=C/C=C/c2ccco2)CC1	n	u	n	n	x	56µM
COc1cc2c(cc1NC(=O)Nc1ccccc1)oc1ccccc12	n	n	n	7.1µM[quencher]	n[0.501 µM]	n
CCOc1ccccc1NC1=NCC(=O)N1Cc1ccc(F)cc1	n	u	n	n	50µM	n
FC(F)(F)c1ccc(-c2n[nH]c(=S)o2)nc1	n	n	n	n	40µM	n
COc1ccc(NC(=O)c2oc3ccccc3c2NC(=O)COc2ccc(C(C)C)cc2)c(OC)c1	n	n	x	n	n	x
COc1cc(Cl)ccc1NC(=S)N(CCCN1CCOCC1)Cc1cn(C)c2ccccc12	n	n	n	u	18µM	11µM
CCCS(=O)(=O)N1CCN(Cc2ccccc2OCC)CC1	n	n	n	n	u	n
N#Cc1nc(NCCCCO)nc(Nc2ccccc2)n1	x	x	n	x	x	x
COc1ccc(/C=C2\Sc3ccc(C(=O)N4CCN(Cc5ccccc5)CC4)cc3N(C)C2=O)cc1OC	x	x	n	x	71µM	n
Cc1ccc(-n2c(O)c(C=Nc3ccc4c(c3)OCO4)c3ccccc3c2=O)cc1C	n	n	n	n	n	35µM
CSCC[C@H](NC(=O)Nc1cccc(Br)c1)C(=O)O	n	n	n	n	n	n
Cc1cc(C(=O)Nc2c(C)nc3ccccn3c2=O)ccc1[N+](=O)[O-]	n	n	x	n	n	x
C=CCn1c(-c2cccn(Cc3ccc(Cl)cc3Cl)c2=O)n[nH]c1=S	n	n	n	n	2.8µM	n
SMILES	Tau FP inhib	Tau ThT inhib	FBPA coupling cs	Tau fluor counter	G9a inh	Sfp PPTase inh
Oc1[nH]c2ccc(Br)cc2c1N=NC(=S)N1CCOCC1	n	10µM	n	u	3.5µM	n
O=C(Nc1ccc(F)cc1)c1cccc(N2C(=O)C3C4C=CC(C5CC45)C3C2=O)c1 (stereo not drawn)	x	x	n	x	n	n
O=C(CN1CCN(c2ccccc2O)CC1)NC(=O)NCc1ccco1	n	n	n	n	n	n
CCN1C(=O)[C@H]2[C@H]3[C@H](O)[C@H](O)C/C(=N/OC[C@@H]4O[C@H](c5ccccc5)C=C[C@@H]4Oc4ccc(OC)cc4)[C@@H]3CC[C@@H]2C1=O	n[11.6 µM]	n[11.5 µM]	n	n[11.6 µM]	x	n
Cc1cccc(CNc2cc(-c3ccoc3)ncn2)c1	u	18µM	n	n	x	14µM
O=C(NCC1CCCO1)c1ccc(NC(=O)c2ccc([N+](=O)[O-])cc2)cc1 (stereo not drawn)	x	x	n	x	x	n
CCCCn1c(=O)nc2n(-c3ccc(Cl)cc3)c3ccccc3cc-2c1=O	n	n	n	n	40µM	n
O=C(NCCc1ccccc1)C(=S)N1CCCCC1	n	n	n	n	n	n
COCCn1nnnc1C(c1cc2cc(C)ccc2[nH]c1=O)N1CCc2ccccc21 (stereo not drawn)	u	28µM	n	u	13µM	50µM

Assay outcomes as filed in PubChem.
